Laboratory results published in PubChem BioAssay (NCI).
Compounds without any hit were thinned out: in the full panel of roughly 79,000, 15% have a hit. A number with no mark means an inactive call. Calls of active or inactive are those of the source. Cut-off read from the data, not from the text of the source: active = growth inhibition above about 70%; inactive = the rest.

Columns and labels:
[1] = NCI Yeast Anticancer Drug Screen. Data for the rad52 strain (AID 147);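 note: 0% = growth of vehicle-treated control cultures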; details: S. cerevisiae rad52 mutant growth inhibition, active compounds read high
Method in brief: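 Compounds are applied to a genetically defined yeast strain lacking normal DNA damage repair, and inhibition of growth is expressed relative to cultures given vehicle only.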

[2] = NCI Yeast Anticancer Drug Screen. Data for the wt1 strain (AID 149);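 note: 0% = growth of vehicle-treated wt1 cultures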; details: S. cerevisiae wt1 strain (SPY 50644) growth inhibition, active compounds read high
Method in brief: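 The wt1 strain was treated with compounds, and growth was compared with vehicle-treated cultures to give inhibition.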

[3] = NCI Yeast Anticancer Drug Screen. Data for the rad50 strain (AID 155);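 note: 0% = growth of vehicle-only cultures of the same strain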; details: S. cerevisiae rad50 strain growth inhibition, active compounds read high
Method in brief: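 Cells are treated with compound, grown, and their growth is then scored against vehicle-only cultures of the same repair-deficient yeast strain.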

[4] = NCI Yeast Anticancer Drug Screen. Data for the mec2-1 strain (AID 157); details: S. cerevisiae mec2-1 strain, active compounds read high
Method in brief: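 Strain: mec2-1 (DNA repair/cell cycle alteration). Compound exposure, then growth measured; inhibition expressed relative to vehicle.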

[5] = NCI Yeast Anticancer Drug Screen. Data for the rad14 strain (AID 159);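 note: 0% = growth of vehicle-treated control cultures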; details: S. cerevisiae rad14 strain growth inhibition, active compounds read high
Method in brief: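 Readout: yeast growth inhibition, referenced to vehicle-only cultures. Strain bears a defined alteration in DNA damage repair.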

[6] = NCI Yeast Anticancer Drug Screen. Data for the sgs1 mgt1 strain (AID 161);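 note: 0% = growth of cultures given vehicle only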; details: S. cerevisiae sgs1 mgt1 strain, active compounds read high
Method in brief: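 Test agents were incubated with a DNA-repair-mutant yeast strain. Growth was then read and compared against vehicle-treated controls.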

[7] = NCI Yeast Anticancer Drug Screen. Data for the CLN2oe strain (AID 163);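 note: 0% = growth of vehicle-only control cultures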; details: S. cerevisiae CLN2oe strain, active compounds read high
Method in brief: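 Growth of a genetically modified yeast strain is measured after compound exposure and compared with cultures given vehicle alone.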

[8] = NCI Yeast Anticancer Drug Screen. Data for the cln2 rad14 strain (AID 165);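 note: 0% = growth equal to vehicle treated cultures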; details: S. cerevisiae cln2 rad14 strain, active compounds read high
Method in brief: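 Compounds are applied to the cln2 rad14 yeast strain, and growth is then compared with that of vehicle-treated cultures to give inhibition.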

[9] = NCI Yeast Anticancer Drug Screen. Data for the bub3 strain (AID 167); details: S. cerevisiae bub3 mutant strain, active compounds read high
Method in brief: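 Part of a panel of yeast mutants defective in DNA damage repair or cell cycle regulation. Each strain is grown with compound, and inhibition is calculated relative to solvent-treated cultures.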

[10] = NCI Yeast Anticancer Drug Screen. Data for the wt2 strain (AID 169);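 note: 0% = growth of vehicle-treated yeast cultures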; details: S. cerevisiae wt2 strain growth inhibition, active compounds read high
Method in brief: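 This strain belongs to a panel of yeast strains with defined genetic alterations in DNA damage repair or cell cycle control. Compounds are applied, and growth inhibition is measured against vehicle-treated cultures.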

[11] = NCI Yeast Anticancer Drug Screen. Data for the mlh1 strain (AID 171);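 note: 0% = growth of vehicle-treated control cultures of the same strain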; details: S. cerevisiae mlh1 strain growth inhibition, active compounds read high
Method in brief: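 Growth of the mutant yeast strain after compound exposure, expressed as inhibition relative to vehicle-only controls.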

[12] = NCI Yeast Anticancer Drug Screen. Data for the sgs1 strain (AID 173);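 note: 0% = growth of vehicle-only control cultures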; details: S. cerevisiae sgs1 mutant, active compounds read high
Method in brief: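 Growth of a yeast strain bearing a defined genetic alteration is measured after compound treatment. Inhibition is expressed relative to vehicle-only controls.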

[13] = NCI Yeast Anticancer Drug Screen. Data for the mlh1 rad18 strain (AID 175); details: S. cerevisiae mlh1 rad18 strain growth inhibition, active compounds read high
Method in brief: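 Read-out is yeast growth inhibition, calculated against vehicle-only controls. The compound was applied to a strain engineered with DNA damage repair alterations.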

[14] = NCI Yeast Anticancer Drug Screen. Data for the rad18 strain (AID 177); details: S. cerevisiae rad18 mutant growth inhibition, active compounds read high
Method in brief: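 Growth of the mutant yeast strain after compound exposure, normalised to vehicle-only cultures.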

[15] = NCI Yeast Anticancer Drug Screen. Data for the rad50EPP+ strain (AID 151);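 note: 0% = growth of vehicle-treated control cultures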; details: S. cerevisiae rad50 mutant strain, active compounds read high
Method in brief: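 Compounds were applied to the rad50EPP+ yeast strain, which bears a defined DNA repair alteration, and growth inhibition was determined relative to vehicle-treated cultures.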

[16] = at 5.0 µM (retest, dose inferred, filed as 0.5)
[17] = at 50.0 µM (retest, dose inferred, filed as 5.0)

Cc1ccc(S(=O)(=O)N(C)c2ccc(Cl)cc2C2=NCCc3ccccc32)cc1
growth inhibition ([1]; at 1.2 µM): 2%
growth inhibition ([1]; at 3.7 µM): -8%
growth inhibition ([1]; at 11.0 µM): -6%
growth inhibition ([1]; at 33.0 µM): 3%
growth inhibition ([1]; at 100.0 µM): 95% (active)
growth inhibition ([2]; at 1.2 µM): -2%
growth inhibition ([2]; at 3.7 µM): -19%
growth inhibition ([2]; at 11.0 µM): -12%
growth inhibition ([2]; at 33.0 µM): -6%
growth inhibition ([2]; at 100.0 µM): 95% (active)
growth inhibition ([3]; at 1.2 µM): 0%
growth inhibition ([3]; at 3.7 µM): 5%
growth inhibition [3, 16]: 47%
growth inhibition ([3]; at 11.0 µM): 11%
growth inhibition ([3]; at 33.0 µM): 3%
growth inhibition [3, 17]: 56%
growth inhibition ([3]; at 50.0 µM): 89% (active)
growth inhibition ([3]; at 100.0 µM): 94% (active)
growth inhibition ([4]; at 1.2 µM): -7%
growth inhibition ([4]; at 3.7 µM): -26%
growth inhibition [4, 16]: 39%
growth inhibition ([4]; at 11.0 µM): -18%
growth inhibition ([4]; at 33.0 µM): -3%
growth inhibition [4, 17]: 61%
growth inhibition ([4]; at 50.0 µM): 91.7% (active)
growth inhibition ([4]; at 100.0 µM): 95% (active)
growth inhibition ([5]; at 1.2 µM): -23%
growth inhibition ([5]; at 3.7 µM): -40%
growth inhibition ([5]; at 11.0 µM): -28%
growth inhibition ([5]; at 33.0 µM): -15%
growth inhibition ([5]; at 100.0 µM): 94% (active)
growth inhibition [6, 16]: 7%
growth inhibition [6, 17]: 94% (active)
growth inhibition ([6]; at 50.0 µM): 93.1% (active)
growth inhibition ([7]; at 1.2 µM): 15%
growth inhibition ([7]; at 3.7 µM): 2%
growth inhibition ([7]; at 11.0 µM): 18%
growth inhibition ([7]; at 33.0 µM): 9%
growth inhibition ([7]; at 100.0 µM): 96% (active)
growth inhibition [8, 16]: 51%
growth inhibition [8, 17]: 98% (active)
growth inhibition ([8]; at 50.0 µM): 90% (active)
growth inhibition ([9]; at 1.2 µM): -16%
growth inhibition ([9]; at 3.7 µM): -9%
growth inhibition [9, 16]: 52%
growth inhibition ([9]; at 11.0 µM): 1%
growth inhibition ([9]; at 33.0 µM): 7%
growth inhibition [9, 17]: 95% (active)
growth inhibition ([9]; at 50.0 µM): 91.6% (active)
growth inhibition ([9]; at 100.0 µM): 95% (active)
growth inhibition ([10]; at 1.2 µM): -25%
growth inhibition ([10]; at 3.7 µM): -40%
growth inhibition ([10]; at 11.0 µM): -19%
growth inhibition ([10]; at 33.0 µM): 6%
growth inhibition ([10]; at 100.0 µM): 94% (active)
growth inhibition ([11]; at 1.2 µM): -21%
growth inhibition ([11]; at 3.7 µM): -21%
growth inhibition ([11]; at 11.0 µM): -17%
growth inhibition ([11]; at 33.0 µM): 14%
growth inhibition ([11]; at 100.0 µM): 96% (active)
growth inhibition ([12]; at 1.2 µM): -15%
growth inhibition ([12]; at 3.7 µM): -20%
growth inhibition ([12]; at 11.0 µM): -11%
growth inhibition ([12]; at 33.0 µM): 6%
growth inhibition ([12]; at 100.0 µM): 93% (active)
growth inhibition [13, 16]: 45%
growth inhibition [13, 17]: 55%
growth inhibition ([13]; at 50.0 µM): 90.4% (active)
growth inhibition ([14]; at 1.2 µM): -13%
growth inhibition ([14]; at 3.7 µM): -12%
growth inhibition ([14]; at 11.0 µM): -18%
growth inhibition ([14]; at 33.0 µM): -11%
growth inhibition ([14]; at 100.0 µM): 94% (active)

O=C(O)c1ccccc1.[Ag]
growth inhibition ([1]; at 1.2 µM): 72% (active)
growth inhibition ([1]; at 3.7 µM): 101% (active)
growth inhibition ([1]; at 11.0 µM): 99% (active)
growth inhibition ([1]; at 33.0 µM): 98% (active)
growth inhibition ([1]; at 100.0 µM): 98% (active)
growth inhibition ([2]; at 1.2 µM): 88% (active)
growth inhibition ([2]; at 3.7 µM): 101% (active)
growth inhibition ([2]; at 11.0 µM): 99% (active)
growth inhibition ([2]; at 33.0 µM): 99% (active)
growth inhibition ([2]; at 100.0 µM): 99% (active)
growth inhibition ([15]; at 1.2 µM): 94% (active)
growth inhibition ([15]; at 3.7 µM): 101% (active)
growth inhibition ([15]; at 11.0 µM): 99% (active)
growth inhibition ([15]; at 33.0 µM): 99% (active)
growth inhibition ([15]; at 100.0 µM): 98% (active)
growth inhibition ([5]; at 1.2 µM): 91% (active)
growth inhibition ([5]; at 3.7 µM): 101% (active)
growth inhibition ([5]; at 11.0 µM): 99% (active)
growth inhibition ([5]; at 33.0 µM): 99% (active)
growth inhibition ([5]; at 100.0 µM): 99% (active)
growth inhibition ([7]; at 1.2 µM): 50%
growth inhibition ([7]; at 3.7 µM): 101% (active)
growth inhibition ([7]; at 11.0 µM): 98% (active)
growth inhibition ([7]; at 33.0 µM): 98% (active)
growth inhibition ([7]; at 100.0 µM): 98% (active)
growth inhibition ([10]; at 1.2 µM): 76% (active)
growth inhibition ([10]; at 3.7 µM): 101% (active)
growth inhibition ([10]; at 11.0 µM): 99% (active)
growth inhibition ([10]; at 33.0 µM): 99% (active)
growth inhibition ([10]; at 100.0 µM): 99% (active)
growth inhibition ([11]; at 1.2 µM): 96% (active)
growth inhibition ([11]; at 3.7 µM): 101% (active)
growth inhibition ([11]; at 11.0 µM): 99% (active)
growth inhibition ([11]; at 33.0 µM): 99% (active)
growth inhibition ([11]; at 100.0 µM): 99% (active)
growth inhibition ([12]; at 1.2 µM): 75% (active)
growth inhibition ([12]; at 3.7 µM): 101% (active)
growth inhibition ([12]; at 11.0 µM): 99% (active)
growth inhibition ([12]; at 33.0 µM): 99% (active)
growth inhibition ([12]; at 100.0 µM): 99% (active)
growth inhibition ([14]; at 1.2 µM): 74% (active)
growth inhibition ([14]; at 3.7 µM): 101% (active)
growth inhibition ([14]; at 11.0 µM): 99% (active)
growth inhibition ([14]; at 33.0 µM): 99% (active)
growth inhibition ([14]; at 100.0 µM): 99% (active)
